These results are taken from the supplement of paper PMC10849652.

What all share (assay): log2 fold change, soluble protein after heating vs DMSO (PISA); higher = thermal stabilisation; K562 lysate, 10 uM; active = over 0.2 and 3.5 SD of the protein, either way, in both replicates (recomputed)
Compound in assay [1]: NCC(=O)Nc1ccc(-n2nc(C(F)(F)F)cc2-c2ccc3c(ccc4ccccc43)c2)cc1
The essentials:
(§1)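 The values are log-two fold changes in thermal stability compared with solvent controls and come from duplicates. They were obtained by TMTpro 16plex LC-MS/MS, with channel sums equalised, on the supernatant after 21,000xg for 90 min. That supernatant came from crude K562 extract at 1 mg/mL protein treated with 10 μM compound for 30 min, heated for 3 min across 48°C-58°C, pooled and brought to 0.5% NP-40 at 4°C.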

Compound in the next assay: O=C(CCCCCCC(=O)Nc1ccccc1)NO [vorinostat]
The essentials: as §1

Compound in a further assay: O=C(O)c1ccc2c(c1)nc(Nc1cccc(Cl)c1)c1ccncc12 [silmitasertib]
The essentials:
as §1

Compound in assay [2]: O=C1NC(=O)C(c2cnc3ccccn23)=C1c1cn2c3c(cc(F)cc13)CN(C(=O)N1CCCCC1)CC2
The essentials:
as §1

Compound in another assay: c1cn2cc(-c3ccc4cn[nH]c4c3)nc(Nc3ccc(N4CCOCC4)cc3)c2n1 [entospletinib]
The essentials:
as §1

The full data set covers some 8,800 targets. This sample favours those with a hit. About 0.5% of all pairs of compound and target were hits. Unmarked numbers belong to inactive results.

Chain of UniProt Q92930 (Q92930 whole entry, looked up): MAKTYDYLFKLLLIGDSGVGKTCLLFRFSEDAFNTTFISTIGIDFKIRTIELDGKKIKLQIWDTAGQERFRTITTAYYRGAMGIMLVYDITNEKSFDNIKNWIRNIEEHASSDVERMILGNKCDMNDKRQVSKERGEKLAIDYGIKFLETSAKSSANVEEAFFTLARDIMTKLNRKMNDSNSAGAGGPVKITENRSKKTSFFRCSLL
Chain of UniProt Q7Z6M1 (Q7Z6M1 whole entry, looked up): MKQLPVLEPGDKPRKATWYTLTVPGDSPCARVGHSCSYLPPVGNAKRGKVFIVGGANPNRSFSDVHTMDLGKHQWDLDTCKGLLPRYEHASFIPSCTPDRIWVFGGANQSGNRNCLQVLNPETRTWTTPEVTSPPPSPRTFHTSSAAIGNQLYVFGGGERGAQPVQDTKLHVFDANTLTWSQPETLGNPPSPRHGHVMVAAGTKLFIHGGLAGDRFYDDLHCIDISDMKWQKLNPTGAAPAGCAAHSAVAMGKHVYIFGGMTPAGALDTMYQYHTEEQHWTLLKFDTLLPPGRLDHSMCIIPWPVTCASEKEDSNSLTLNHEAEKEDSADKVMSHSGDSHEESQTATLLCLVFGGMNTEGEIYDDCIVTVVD
Chain of UniProt Q96EE3 (Q96EE3 whole entry, looked up): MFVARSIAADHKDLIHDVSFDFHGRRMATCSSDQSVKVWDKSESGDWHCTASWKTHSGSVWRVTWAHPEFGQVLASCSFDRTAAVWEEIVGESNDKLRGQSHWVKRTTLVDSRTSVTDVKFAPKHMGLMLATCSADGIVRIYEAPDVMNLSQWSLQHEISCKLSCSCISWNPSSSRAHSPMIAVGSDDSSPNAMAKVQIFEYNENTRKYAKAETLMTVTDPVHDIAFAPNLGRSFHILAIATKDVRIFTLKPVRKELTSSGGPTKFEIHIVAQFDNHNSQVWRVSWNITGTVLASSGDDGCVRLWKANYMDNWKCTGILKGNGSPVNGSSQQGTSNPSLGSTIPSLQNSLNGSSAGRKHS
Chain of UniProt Q9H1K0 (Q9H1K0 whole entry, looked up): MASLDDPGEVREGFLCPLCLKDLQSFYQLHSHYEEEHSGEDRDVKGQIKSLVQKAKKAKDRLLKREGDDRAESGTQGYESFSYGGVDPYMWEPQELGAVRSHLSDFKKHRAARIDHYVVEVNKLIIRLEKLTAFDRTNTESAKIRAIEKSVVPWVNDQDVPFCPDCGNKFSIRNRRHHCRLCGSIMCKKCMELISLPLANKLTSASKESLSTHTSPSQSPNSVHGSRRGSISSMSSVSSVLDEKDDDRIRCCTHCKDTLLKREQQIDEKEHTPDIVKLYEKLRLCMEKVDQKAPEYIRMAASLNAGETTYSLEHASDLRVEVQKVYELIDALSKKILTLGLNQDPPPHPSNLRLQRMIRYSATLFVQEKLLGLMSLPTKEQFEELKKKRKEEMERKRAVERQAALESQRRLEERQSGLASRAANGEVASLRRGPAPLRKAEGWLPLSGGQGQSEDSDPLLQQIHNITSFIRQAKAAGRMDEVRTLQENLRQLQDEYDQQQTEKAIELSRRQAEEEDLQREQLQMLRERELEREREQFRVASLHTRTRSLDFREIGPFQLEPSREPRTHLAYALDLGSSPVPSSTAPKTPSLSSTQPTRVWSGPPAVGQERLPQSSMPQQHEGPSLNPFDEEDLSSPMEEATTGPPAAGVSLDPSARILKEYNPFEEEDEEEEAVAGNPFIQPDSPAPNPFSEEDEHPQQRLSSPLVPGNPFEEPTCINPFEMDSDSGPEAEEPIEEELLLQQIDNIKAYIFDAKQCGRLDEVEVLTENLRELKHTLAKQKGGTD
Chain of UniProt O15541 (O15541 whole entry, looked up): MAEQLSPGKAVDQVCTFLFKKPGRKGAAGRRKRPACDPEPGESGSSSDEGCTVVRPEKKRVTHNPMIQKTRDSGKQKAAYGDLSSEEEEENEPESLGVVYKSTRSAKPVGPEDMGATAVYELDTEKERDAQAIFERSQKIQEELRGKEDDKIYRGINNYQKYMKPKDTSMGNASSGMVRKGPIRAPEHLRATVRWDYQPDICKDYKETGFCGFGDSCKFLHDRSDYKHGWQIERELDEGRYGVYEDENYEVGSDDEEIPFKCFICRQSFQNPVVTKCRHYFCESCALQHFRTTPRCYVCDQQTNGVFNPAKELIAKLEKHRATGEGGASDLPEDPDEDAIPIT
Chain of UniProt Q15287 (Q15287 whole entry, looked up): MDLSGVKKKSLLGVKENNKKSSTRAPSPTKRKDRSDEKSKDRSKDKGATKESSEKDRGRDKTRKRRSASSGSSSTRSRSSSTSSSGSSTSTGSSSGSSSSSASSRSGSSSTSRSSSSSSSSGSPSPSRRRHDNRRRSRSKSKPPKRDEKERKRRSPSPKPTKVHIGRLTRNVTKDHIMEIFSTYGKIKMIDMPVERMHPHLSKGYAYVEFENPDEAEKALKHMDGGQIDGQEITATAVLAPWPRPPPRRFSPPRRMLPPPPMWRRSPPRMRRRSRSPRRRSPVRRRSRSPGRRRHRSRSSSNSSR
Chain of UniProt Q9NTN9 (Q9NTN9 whole entry, looked up): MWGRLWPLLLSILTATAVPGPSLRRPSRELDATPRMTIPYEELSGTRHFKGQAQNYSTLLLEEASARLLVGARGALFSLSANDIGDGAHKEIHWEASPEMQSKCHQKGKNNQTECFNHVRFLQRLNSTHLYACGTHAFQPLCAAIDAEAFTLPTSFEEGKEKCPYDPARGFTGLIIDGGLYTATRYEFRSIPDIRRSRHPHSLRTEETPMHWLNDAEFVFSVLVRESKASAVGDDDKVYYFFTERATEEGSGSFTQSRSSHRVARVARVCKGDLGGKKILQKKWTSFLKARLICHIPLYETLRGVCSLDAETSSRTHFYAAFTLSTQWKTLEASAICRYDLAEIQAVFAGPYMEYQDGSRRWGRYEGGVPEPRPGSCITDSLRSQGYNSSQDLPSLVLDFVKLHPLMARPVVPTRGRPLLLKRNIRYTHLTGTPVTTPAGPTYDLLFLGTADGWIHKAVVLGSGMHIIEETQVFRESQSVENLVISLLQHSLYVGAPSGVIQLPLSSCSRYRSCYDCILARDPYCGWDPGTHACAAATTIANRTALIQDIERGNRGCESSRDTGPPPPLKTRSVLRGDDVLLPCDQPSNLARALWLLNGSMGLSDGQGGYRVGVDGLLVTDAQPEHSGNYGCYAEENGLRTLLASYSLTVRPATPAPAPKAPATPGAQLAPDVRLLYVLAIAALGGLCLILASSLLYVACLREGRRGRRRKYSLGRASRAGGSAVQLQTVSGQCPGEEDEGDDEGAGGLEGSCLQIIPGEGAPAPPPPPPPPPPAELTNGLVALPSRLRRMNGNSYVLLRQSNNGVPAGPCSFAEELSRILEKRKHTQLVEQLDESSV
Chain of UniProt Q96K19 (Q96K19 whole entry, looked up): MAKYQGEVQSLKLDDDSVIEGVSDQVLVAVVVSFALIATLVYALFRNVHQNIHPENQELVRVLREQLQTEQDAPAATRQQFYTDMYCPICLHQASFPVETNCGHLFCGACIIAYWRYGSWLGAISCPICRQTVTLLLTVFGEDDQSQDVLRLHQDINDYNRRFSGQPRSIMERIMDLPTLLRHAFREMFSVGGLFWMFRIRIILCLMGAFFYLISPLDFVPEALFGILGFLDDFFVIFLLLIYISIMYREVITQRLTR
Chain of UniProt P18754 (P18754 whole entry, looked up): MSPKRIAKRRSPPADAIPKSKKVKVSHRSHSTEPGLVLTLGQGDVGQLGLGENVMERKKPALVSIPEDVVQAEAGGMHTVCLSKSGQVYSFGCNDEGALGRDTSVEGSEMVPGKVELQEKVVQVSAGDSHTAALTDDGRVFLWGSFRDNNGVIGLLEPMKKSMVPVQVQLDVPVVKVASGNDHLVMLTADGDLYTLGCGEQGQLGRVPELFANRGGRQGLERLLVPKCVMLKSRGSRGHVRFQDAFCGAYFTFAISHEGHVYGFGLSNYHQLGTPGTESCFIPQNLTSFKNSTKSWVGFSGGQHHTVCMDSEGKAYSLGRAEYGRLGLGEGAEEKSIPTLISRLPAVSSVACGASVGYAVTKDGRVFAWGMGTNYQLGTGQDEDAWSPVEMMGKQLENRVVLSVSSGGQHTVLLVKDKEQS
Chain of UniProt P61586 (P61586 whole entry, looked up): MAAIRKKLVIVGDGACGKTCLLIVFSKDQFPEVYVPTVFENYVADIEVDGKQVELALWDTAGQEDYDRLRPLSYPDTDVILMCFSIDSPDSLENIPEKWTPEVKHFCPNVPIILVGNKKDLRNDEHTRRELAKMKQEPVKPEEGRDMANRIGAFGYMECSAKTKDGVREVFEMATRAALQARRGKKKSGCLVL
Chain of UniProt P35241 (P35241 whole entry, looked up): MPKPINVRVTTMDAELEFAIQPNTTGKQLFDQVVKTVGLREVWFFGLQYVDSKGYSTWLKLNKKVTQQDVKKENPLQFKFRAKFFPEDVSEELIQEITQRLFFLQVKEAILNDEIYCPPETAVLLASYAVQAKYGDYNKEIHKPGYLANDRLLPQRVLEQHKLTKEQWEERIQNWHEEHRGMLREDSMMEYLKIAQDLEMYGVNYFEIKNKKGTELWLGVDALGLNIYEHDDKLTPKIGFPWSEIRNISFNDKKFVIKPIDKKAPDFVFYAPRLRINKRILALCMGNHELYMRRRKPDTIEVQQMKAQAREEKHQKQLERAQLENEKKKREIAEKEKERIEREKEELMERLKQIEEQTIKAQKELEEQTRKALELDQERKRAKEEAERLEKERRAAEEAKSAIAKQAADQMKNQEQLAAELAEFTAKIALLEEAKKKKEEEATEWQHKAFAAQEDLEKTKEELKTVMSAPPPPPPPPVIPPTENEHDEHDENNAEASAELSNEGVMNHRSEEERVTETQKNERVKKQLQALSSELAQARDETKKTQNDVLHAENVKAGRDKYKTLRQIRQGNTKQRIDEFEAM
Chain of UniProt O43819 (O43819 whole entry, looked up): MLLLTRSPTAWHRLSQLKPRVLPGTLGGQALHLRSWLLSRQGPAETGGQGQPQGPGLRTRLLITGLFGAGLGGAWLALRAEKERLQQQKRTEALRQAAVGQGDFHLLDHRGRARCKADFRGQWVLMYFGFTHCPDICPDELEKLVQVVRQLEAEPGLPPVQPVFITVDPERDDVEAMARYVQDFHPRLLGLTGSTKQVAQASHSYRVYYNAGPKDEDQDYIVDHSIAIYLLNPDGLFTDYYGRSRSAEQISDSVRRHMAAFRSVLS

In the case of RCC1 isoform 2 (UniProt P18754), the log2 fold change in assay [1] was 0.009; with vorinostat, -0.381 (active); with silmitasertib, 0.034; in assay [2] it was 0.051; with entospletinib it was -0.014.

For RBM42 (UniProt Q9BTD8), the log2 fold change was 0.19 in assay [1]; -0.04 with vorinostat; -0.031 with silmitasertib; 0.018 in assay [2]; -0.058 with entospletinib.

Consider RBSN (UniProt Q9H1K0), for which the log2 fold change was 0.039 in assay [1]; 0.035 with vorinostat; -0.032 with silmitasertib; -0.026 in assay [2]; -0.088 with entospletinib.

Take RAPGEF2, A0A2R8YGD3: the log2 fold change in assay [1] was -0.041; in the assay with vorinostat, 0.2; with silmitasertib, -0.007; in assay [2], 0.015; with entospletinib, -0.046.

S100A6 (UniProt P06703): the log2 fold change in assay [1] was 0.064; with vorinostat, 0.136; in the assay with silmitasertib, -0.036; in assay [2], -0.071; with entospletinib it was -0.005.

For SEMA4G isoform 2 (UniProt Q9NTN9), the log2 fold change in assay [1] is 0.078; with vorinostat, -0.513 (active); in the assay with silmitasertib, 0.172; in assay [2] it was 0.103; with entospletinib, -0.09.

As for RPL37A (UniProt P61513), the log2 fold change in assay [1] is 0.028; with vorinostat it was 0.08; with silmitasertib, -0.021; in assay [2], 0.093; in the assay with entospletinib, -0.005.

On to RAB3IL1 (UniProt Q8TBN0), for which the log2 fold change in assay [1] was -0.006; with vorinostat, -0.268 (active); with silmitasertib, 0.025; in assay [2], 0.07; with entospletinib, 0.015.

RAB8B (UniProt Q92930): the log2 fold change in assay [1] is -0.022; in the assay with vorinostat, 0.135; in the assay with silmitasertib, -0.025; in assay [2], 0; with entospletinib, -0.021.

For SEC13 isoform 3 (UniProt P55735), the log2 fold change in assay [1] is -0.01; in the assay with vorinostat it was -0.115; with silmitasertib, 0.021; in assay [2], -0.045; with entospletinib, -0.001.

Turning to RPS6KA3 (UniProt P51812), the log2 fold change in assay [1] is -0.017; with vorinostat, -0.384; with silmitasertib it was 0.362; in assay [2] it was 0.181; with entospletinib it was -0.052.

For RNPS1 (UniProt Q15287), the log2 fold change in assay [1] was -0.014; in the assay with vorinostat, 0.02; with silmitasertib, -0.093; in assay [2], -0.012; with entospletinib it was 0.009.

In the case of RNF113A (UniProt O15541), the log2 fold change in assay [1] is 0.009; with vorinostat, -0.02; with silmitasertib, -0.03; in assay [2] it was -0.004; in the assay with entospletinib it was 0.02.

Take RNF213, A0A0A0MTC1: the log2 fold change is 0.022 in assay [1]; -0.381 (active) with vorinostat; 0.032 in the assay with silmitasertib; 0.007 in assay [2]; 0.052 in the assay with entospletinib.

In the case of RDX (UniProt P35241), the log2 fold change in assay [1] was 0.002; with vorinostat, 0.129; in the assay with silmitasertib, -0.017; in assay [2], -0.008; in the assay with entospletinib, 0.023.

For the target RELN (UniProt P78509), the log2 fold change in assay [1] was 0.016; in the assay with vorinostat it was 0.088; with silmitasertib, -0.049; in assay [2] it was 0.006; in the assay with entospletinib, -0.037.

Regarding RECQL4 (UniProt O94761), the log2 fold change in assay [1] was -0.003; with vorinostat, -0.044; with silmitasertib, 0.019; in assay [2] it was 0.022; with entospletinib, -0.023.

For RHOA (UniProt P61586), the log2 fold change is 0.03 in assay [1]; 0.064 with vorinostat; -0.009 in the assay with silmitasertib; 0 in assay [2]; 0.022 with entospletinib.

Take SEH1L isoform 1 (UniProt Q96EE3): the log2 fold change in assay [1] was 0.056; with vorinostat it was -0.001; with silmitasertib, -0.02; in assay [2], -0.008; in the assay with entospletinib, -0.011.

RPS9 (UniProt P46781): the log2 fold change in assay [1] is -0.03; with vorinostat it was 0.125; with silmitasertib, 0.042; in assay [2] it was 0.002; with entospletinib, 0.004.

Regarding SCO2 (UniProt O43819), the log2 fold change was -0.024 in assay [1]; 0.063 with vorinostat; -0.079 with silmitasertib; 0.017 in assay [2]; 0.053 with entospletinib.

Regarding SELENOK (UniProt Q9Y6D0), the log2 fold change in assay [1] is -0.192.

RAP1B (UniProt F5GZG1): the log2 fold change in assay [1] is -0.051; with vorinostat, -0.054; with silmitasertib, -0.004; in assay [2], -0.099; with entospletinib, -0.026.

Take RNF170 (UniProt Q96K19): the log2 fold change in assay [1] is -0.003; in the assay with vorinostat it was 0.004; in the assay with silmitasertib, 0.169.

Turning to RABEPK (UniProt Q7Z6M1), the log2 fold change was 0.008 in assay [1]; -0.441 (active) with vorinostat; 0.032 with silmitasertib; 0.014 in assay [2]; 0.009 in the assay with entospletinib.
